Residue numbers refer to the chain shown, from its start.
Tests used:
Test in all cases: HT-SELEX; high values mean tight binding
Details in all cases: protein: recombinant; vector His6-GST; dsDNA, one strand shown
SALL4 ZFC4 WT (HT-SELEX) = biological target: T1, SALL4 ZFC4 WT (HT-SELEX) (Mus musculus, UniProt Q8BX22 870-940)
T1 sequence: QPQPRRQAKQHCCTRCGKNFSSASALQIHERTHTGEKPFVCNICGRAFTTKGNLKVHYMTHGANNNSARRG
Outline: (§1)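 Up to 6 cycles of selection were run in triplicate. In each, purified recombinant mouse SALL4 zinc finger cluster 4 (residues 870–940, 1 µg) was incubated with library DNA (1.5 µg first cycle, 200 ng later) in 100 µl of 10 mM Tris–HCl pH 7.5, 50 mM NaCl, poly(dI-dC), DTT for 10 min at room temperature, then complexes were captured on Ni2+ beads, washed and PCR-amplified; final pools were MiSeq-sequenced and scanned for 6-mers. Binding signal is each canonical k-mer's read fraction as fold change versus the initial random library.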

[1] = biological target: T2, SALL4 ZFC4 R900W (HT-SELEX) (Mus musculus, UniProt Q8BX22 870-940, R900W)
T2 sequence: T1 sequence with R31W
Outline: as §1

[2] = biological target: T3, SALL4 ZFC4 G921D (HT-SELEX) (Mus musculus, UniProt Q8BX22 870-940, G921D)
T3 sequence: T1 sequence with G52D
Outline: as §1

| Sequence | binding signal (SALL4 ZFC4 WT (HT-SELEX)) [fold-change vs cycle 0] | binding signal [1] [fold-change vs cycle 0] | binding signal [2] [fold-change vs cycle 0] |
| --- | --- | --- | --- |
| TAGCAA | 1.14 ± 0.0337 | 1.17 ± 0.0822 | 1.21 ± 0.0899 |
| GCTTCA | 0.635 ± 0.0338 | 0.769 ± 0.0139 | 0.8419 ± 0.0056 |
| CTCCAG | 0.482 ± 0.0297 | 0.584 ± 0.0424 | 0.667 ± 0.0339 |
| GCAGGA | 0.338 ± 0.0276 | 0.413 ± 0.0223 | 0.489 ± 0.0596 |
| AAGTCC | 0.762 ± 0.0144 | 0.863 ± 0.0347 | 0.936 ± 0.0256 |
| CTTAGA | 1.28 ± 0.0284 | 1.45 ± 0.0641 | 1.36 ± 0.0933 |
| ACTGTG | 0.743 ± 0.0431 | 0.842 ± 0.0558 | 0.876 ± 0.035 |
| TGGACA | 0.662 ± 0.0418 | 0.761 ± 0.0205 | 0.847 ± 0.0377 |
| ATACAA | 2 ± 0.0726 | 1.98 ± 0.0733 | 1.76 ± 0.0991 |
| CTAGGC | 0.314 ± 0.00866 | 0.38 ± 0.00705 | 0.509 ± 0.0429 |
| CCTTAA | 1.32 ± 0.0558 | 1.49 ± 0.018 | 1.37 ± 0.0901 |
| GATTAA | 2.07 ± 0.127 | 1.99 ± 0.123 | 1.77 ± 0.188 |
| GAACTC | 0.875 ± 0.0352 | 1.03 ± 0.0309 | 1.04 ± 0.0772 |
| GCCATA | 0.544 ± 0.0118 | 0.556 ± 0.0265 | 0.681 ± 0.0554 |
| CCCTCA | 0.502 ± 0.0184 | 0.579 ± 0.0163 | 0.665 ± 0.0275 |
| AACGGT | 0.689 ± 0.0523 | 0.7682 ± 0.0076 | 0.832 ± 0.0229 |
| TCCTAA | 1.43 ± 0.0908 | 1.56 ± 0.119 | 1.46 ± 0.14 |
| CCTTAG | 0.925 ± 0.0277 | 1.06 ± 0.0431 | 1.04 ± 0.0492 |
| ATTCAC | 1.32 ± 0.0734 | 1.45 ± 0.0876 | 1.38 ± 0.121 |
| TCATCA | 1.46 ± 0.0322 | 1.56 ± 0.0457 | 1.49 ± 0.0698 |

| Sequence | binding signal (SALL4 ZFC4 WT (HT-SELEX)) [fold-change vs cycle 0] | binding signal [1] [fold-change vs cycle 0] | binding signal [2] [fold-change vs cycle 0] |
| --- | --- | --- | --- |
| CATCCA | 0.851 ± 0.0432 | 0.934 ± 0.0343 | 0.974 ± 0.0408 |
| AACCAG | 0.772 ± 0.0439 | 0.91 ± 0.0252 | 0.941 ± 0.0329 |
| ATAACA | 2.52 ± 0.194 | 2.06 ± 0.122 | 1.83 ± 0.192 |
| CTTGGA | 0.806 ± 0.0506 | 0.948 ± 0.0291 | 0.984 ± 0.0463 |
| CTATAG | 1.37 ± 0.136 | 1.45 ± 0.0344 | 1.35 ± 0.128 |
| TACCAA | 1.27 ± 0.0357 | 1.33 ± 0.0163 | 1.32 ± 0.055 |
| AGAAGA | 1.43 ± 0.0638 | 1.64 ± 0.118 | 1.47 ± 0.162 |
| CATAAC | 1.83 ± 0.124 | 1.43 ± 0.0541 | 1.37 ± 0.0667 |
| CCCCAA | 0.421 ± 0.0191 | 0.471 ± 0.00864 | 0.561 ± 0.0695 |
| AACAGT | 1.28 ± 0.0479 | 1.41 ± 0.0726 | 1.35 ± 0.0692 |
| AGGGGA | 0.532 ± 0.0414 | 0.608 ± 0.0303 | 0.671 ± 0.0432 |
| ACTTCT | 1.44 ± 0.0317 | 1.64 ± 0.0808 | 1.45 ± 0.0874 |
| CATGGG | 0.477 ± 0.0485 | 0.543 ± 0.0349 | 0.645 ± 0.0616 |
| CTTTGA | 1.2 ± 0.0763 | 1.36 ± 0.0716 | 1.33 ± 0.077 |
| ACTGAA | 1.38 ± 0.0494 | 1.5 ± 0.11 | 1.39 ± 0.103 |
| CATCAA | 1.23 ± 0.0349 | 1.37 ± 0.0542 | 1.32 ± 0.0556 |
| ACGATA | 1.28 ± 0.0502 | 1.3 ± 0.0452 | 1.26 ± 0.0543 |
| GGTCAC | 0.432 ± 0.0454 | 0.512 ± 0.0261 | 0.662 ± 0.0597 |
| TAGATA | 2.23 ± 0.154 | 2.04 ± 0.12 | 1.84 ± 0.212 |
| GAAAAA | 1.86 ± 0.136 | 1.6 ± 0.0749 | 1.47 ± 0.105 |

| Sequence | binding signal (SALL4 ZFC4 WT (HT-SELEX)) [fold-change vs cycle 0] | binding signal [1] [fold-change vs cycle 0] | binding signal [2] [fold-change vs cycle 0] |
| --- | --- | --- | --- |
| AATTCC | 1.34 ± 0.0764 | 1.36 ± 0.0844 | 1.31 ± 0.0693 |
| AATGGC | 0.467 ± 0.0217 | 0.534 ± 0.0101 | 0.662 ± 0.067 |
| AGTACG | 0.724 ± 0.0595 | 0.83 ± 0.0465 | 0.871 ± 0.0406 |
| CTACAG | 0.79 ± 0.0207 | 0.894 ± 0.0405 | 0.94 ± 0.015 |
| ACTAGT | 1.33 ± 0.0473 | 1.52 ± 0.0779 | 1.37 ± 0.106 |
| TATAGA | 2.35 ± 0.163 | 2.02 ± 0.132 | 1.81 ± 0.192 |
| CGGATC | 0.362 ± 0.0382 | 0.438 ± 0.0155 | 0.571 ± 0.02 |
| CATAAA | 2.36 ± 0.2 | 1.79 ± 0.0666 | 1.6 ± 0.121 |
| GAACAC | 0.766 ± 0.0374 | 0.901 ± 0.0255 | 0.932 ± 0.0461 |
| CCTACC | 0.45 ± 0.0245 | 0.53 ± 0.00975 | 0.625 ± 0.0741 |
| ACTACT | 1.38 ± 0.0657 | 1.52 ± 0.107 | 1.43 ± 0.121 |
| CCCATA | 0.844 ± 0.0635 | 0.917 ± 0.0435 | 0.905 ± 0.0367 |
| GTTTCA | 1.26 ± 0.0534 | 1.32 ± 0.0266 | 1.31 ± 0.0949 |
| ACTATC | 1.35 ± 0.0436 | 1.45 ± 0.0712 | 1.39 ± 0.1 |
| GTCAGA | 0.728 ± 0.0316 | 0.836 ± 0.0595 | 0.887 ± 0.0403 |
| CTCTAC | 0.799 ± 0.0191 | 0.917 ± 0.016 | 0.954 ± 0.0195 |
| ACCTAG | 0.875 ± 0.0697 | 0.986 ± 0.0422 | 1.04 ± 0.0407 |
| CTCGTA | 0.764 ± 0.033 | 0.867 ± 0.0258 | 0.901 ± 0.00732 |
| GTGGTA | 0.757 ± 0.0708 | 0.849 ± 0.0366 | 0.874 ± 0.0298 |
| AGTAAC | 1.458 ± 0.009 | 1.62 ± 0.0372 | 1.49 ± 0.109 |

Source: PMC9838217, “Structure of SALL4 zinc finger domain reveals link between AT-rich DNA binding and Okihiro syndrome”
